Assay results: PubChem BioAssay AID1259343 (VanderVen Lab, College of Veterinary Medicine, Cornell …, 2017)
Among all 6,200 compounds or so, about 2,900 (47%) were called active. So high a share suggests a set chosen from earlier hits. The list shows a part of the results. A number with no mark means an inactive call. Cut-off read from the data, not from the text of the source: active = inhibition above about 50%; inactive = the rest.

Experiment: Mycobacterium tuberculosis growth inhibition, primary screen (AID 1259343)
Conditions: inhibition: at 10 µM, active compounds read high; outcome: 10 uM

Row | SMILES | inhibition
1 | CN(Cc1ccccc1)c1cccc(-n2ccnc2)n1 | 3.53%
2 | CN1C(=CC=NNc2nc3ccccc3s2)C(C)(C)c2ccccc21 | 97% (active)
3 | CCCc1cc(=O)[nH]c(-n2nc(C)cc2NC(=O)c2ccc(F)cc2)n1 | 101% (active)
4 | CCCCCNC(=O)N1CC2C3CCC(C3)C21 (centres undefined) | 28.6%
5 | CN1CCN(C2Cc3ccccc3Sc3ccc(Cl)cc32)CC1 (centres undefined) | 39.5%
6 | Cc1sc2nc(-c3cccnc3)nc(NC(C)C(C)C)c2c1C (centres undefined) | -13.7%
7 | c1cc2c3c(cccc3c1)/C(=N/OCC1CO1)C2 (centres undefined) | 101% (active)
8 | Cc1c(C(=O)O)cnn1-c1ccc(Br)cc1 | 39.2%
9 | COc1ccc(CC2CN(C/C=C/c3ccccc3)CCO2)cc1 (centres undefined) | 41.6%
10 | CNc1nnc(SCc2cccc(Cl)c2)s1 | 23.8%
11 | CC1CCCC(NC(=O)c2cncc(Br)c2)C1 (centres undefined) | -31%
12 | Cc1ccc(-c2csc(SCC(=O)NC(C)(C#N)C3CC3)n2)cc1 (centres undefined) | 0.22%
13 | Cc1ccc(-c2ccc(=O)n(Cc3ccccc3F)n2)cc1 | 28.8%
14 | O=C(CCl)N1CCN(c2ncc(C(F)(F)F)cc2Cl)CC1 | 67.7% (active)
15 | CCCCn1c(O)c(C=Nc2ccc(CC)cc2)c(C)c(C#N)c1=O | 24.8%
16 | NC(=O)COc1cccc(CN2CCCSc3ccccc32)c1 | 35.4%
17 | Cc1cc(OCC2CN(C(=O)COc3ccccc3C)CCO2)ccc1Cl (centres undefined) | 50.9% (active)
18 | COc1ccc(-c2nc(CN3CCN(c4nc5ccccc5s4)CC3)c(C)o2)c(OC)c1 | 15.8%
19 | CCc1c(C)nc(-n2nc(C)cc2NC(=O)Cc2cccc3ccccc23)[nH]c1=O | 98.5% (active)
20 | COc1ccc(C=C2N=C(c3cccc(F)c3)OC2=O)cc1 | 3.76%
21 | CN(Cc1ccccc1)Cc1cc(C(=O)NCc2cccc(F)c2F)no1 | 38.5%
22 | Cc1cc(C)c(CNC(=O)c2ccc3ccccc3n2)c(=O)[nH]1 | 70.6% (active)
23 | O=C(CCc1ccc(O)cc1)N1CCOC(c2ccc(Cl)cc2)C1 (centres undefined) | 19.6%
24 | NC1=NC(=O)C(CC(=O)Nc2ccc(SC(F)(F)C(F)(F)C(F)(F)F)cc2)S1 (centres undefined) | 35.5%
25 | O=C1N=C2OC(C(=O)Nc3cccc(Cc4ccccc4)c3)=CN2CCN1 | 91.3% (active)
26 | O=C(NNC(=O)C1COc2ccccc2O1)c1cccc(C(F)(F)F)c1 (centres undefined) | -52.4%

Row | SMILES | inhibition
27 | Cc1nc2nc(CC(=O)N3CCOCC3)nn2c(C)c1Cl | 52.5% (active)
28 | O=c1nc(/C=C/c2cccc3ccccc23)cc(C(F)(F)F)[nH]1 | -5.05%
29 | O=[N+]([O-])c1cccnc1Oc1ccc(Oc2ccccc2)cc1 | 94.5% (active)
30 | O=C(Nc1ccc(SC(F)F)cc1)c1ccc(-n2cncn2)cc1 | 52.4% (active)
31 | CCc1cc(=O)[nH]c(-n2nc(C)cc2NC(=O)c2ccc3ccccc3c2)n1 | 101% (active)
32 | Cc1cc(NC(=O)Cc2ccccc2)n(-c2nc(C)c(C)c(=O)[nH]2)n1 | 99.4% (active)
33 | C#CCN(CC=C)Cc1nc(-c2ccc(Cl)cc2)oc1C | 14.8%
34 | Cn1ncc2c(N3CCC(OCc4cccnc4)CC3)nc(C(C)(C)C)nc21 | 85.9% (active)
35 | CCN1CCN(Cc2ccc(-c3cc4c(N[C@H](C)c5ccccc5)ncnc4[nH]3)cc2)CC1 | 16.6%
36 | CCOCCC1(C(=O)Nc2ccc(CC)cc2)CCC1 | 75.8% (active)
37 | Oc1ccc(F)cc1C1=NNC(c2ccc(Cl)cc2)C1 (centres undefined) | 60.6% (active)
38 | O=C(O)c1cc(-c2cccs2)nn1-c1ccc(Cl)c(Cl)c1 | 51.3% (active)
39 | CCCCCCCCN=C1NC(=O)CS1 | 95.8% (active)
40 | O=C(c1c(F)c(F)cc(F)c1F)N1CCC(Cc2ccc(C(F)(F)F)cc2)CC1 | 71.6% (active)
41 | OC(c1ccc(Cl)cc1)c1ccc(OC(F)F)cc1 (centres undefined) | 19.4%
42 | Cc1cccc2c(=O)[nH]c(Cn3nnn(-c4cccs4)c3=O)nc12 | -0.78%
43 | Cc1ccccc1N=C1NC(=O)C(Cc2ccccc2[N+](=O)[O-])S1 (centres undefined) | 56.7% (active)
44 | CCOc1ccc(OCCCOc2ccccc2Br)cc1 | 95.2% (active)
45 | CC(C)Cn1ccnc1NC(=O)c1cccc(C(F)(F)F)c1 | 52.5% (active)
46 | O=c1cc(O)c2ccccc2o1 | -50.4%
47 | CN(Cc1ccc(Cl)c(Cl)c1)C(=O)c1csc(-c2cccs2)n1 | 56.2% (active)
48 | COC(=O)C(C)OC(=O)c1c[nH]c2cc(Br)c(Br)cc12 (centres undefined) | 24.9%
49 | Cc1ccccc1C1c2[nH]c3ccccc3c2CCN1C(=O)c1cccc(C#CC(C)(C)O)c1 (centres undefined) | -3.93%
50 | CCCc1ncc(CN2CCCC(C(=O)Nc3ccc(-c4cccc(OC)c4)cc3)C2)cn1 (centres undefined) | 68.2% (active)
51 | Cc1cnc(NC(=O)C2=C(O)c3ccccc3S(=O)(=O)N2C)s1 | 34.9%
52 | Cc1ccc(OCc2cc(C(=O)N3CCCC3c3nc4ccccc4s3)no2)cn1 (centres undefined) | 81.4% (active)

Row | SMILES | inhibition
53 | Oc1ccc(C=Nn2c(-c3ccco3)csc2=Nc2ccc(F)cc2F)c(O)c1 | 6.26%
54 | NC(=S)Cc1nc2ccccc2[nH]1 | 98.2% (active)
55 | Cc1ccc(Oc2ccc(NC(C)C(=O)NC(C)C)cc2)cc1 (centres undefined) | 30.7%
56 | Cn1cc(-c2nc(C(=O)NC34CC5CC(CC(C5)C3)C4)cs2)cn1 | 31.8%
57 | c1ccc(OCCCCn2nnc3ccccc32)cc1 | 21.5%
58 | Cc1noc(C)c1CCC(=O)Nc1ccc2oc3ccccc3c2c1 | 25.6%
59 | O=c1nc(SCc2cccc(C(F)(F)F)c2)nc2ccccn12 | -26.8%
60 | Cc1cccc(OCCCn2c(=O)oc3ccc(C)cc32)c1 | 79.4% (active)
61 | C=CCc1ccc(OCCOc2ccc(F)cc2)c(OC)c1 | -4.29%
62 | CC(C(=O)O)c1ccc2c(c1)[nH]c1ccc(Cl)cc12 (centres undefined) | 86% (active)
63 | CCN(C)CC1CCN(C(=O)CC2CCC(c3ccccc3)CC2)C1 (centres undefined) | -3.03%
64 | Cc1nn(-c2ccccc2)c(Cl)c1C(=O)Nc1cccc(C(F)(F)F)c1 | 38.3%
65 | O=C(Cc1coc(-c2ccccc2)n1)NC1CCCC1 | 21.1%
66 | CCCOC1CCCN(Cc2nc(-c3cccc(Cl)c3)no2)C1 (centres undefined) | 68.8% (active)
67 | Cc1cc(C)n(-c2nc3c(c(=O)n2CC(=O)NC2CCCC2)CCCC3)n1 | 88.4% (active)
68 | C(=Nc1ccc(C23CC4CC(CC(C4)C2)C3)cc1)c1ccncc1 | -6.32%
69 | CN(Cc1nc(COc2ccccc2)no1)CC1(c2ccccc2)CC1(C)C (centres undefined) | 42.2%
70 | Fc1cccc(-c2nnn(CCc3ccccn3)n2)c1 | 65.1% (active)
71 | O=C(O)C1Nc2ccc3ccccc3c2C2C=CCC12 (centres undefined) | 16.2%
72 | O=C(Nc1ccc(C(F)(F)F)[nH]c1=O)c1ccccc1 | -22.3%
73 | COCC(C)Nc1ncnc2c1c(-c1ccccc1)cn2-c1ccc(F)cc1 (centres undefined) | 72.1% (active)
74 | CN(Cc1cccc(Cl)c1)C(=O)NCc1cc(F)cc(F)c1 | 72.5% (active)
75 | Cc1nn2c(NCCN3CCOCC3)cc(-c3ccccc3)nc2c1-c1ccccc1 | 48.5%
76 | Cn1cccc1C(=O)NS(=O)(=O)c1ccc(C#N)c(Cl)c1 | 15%
77 | COc1ccc(N2CCN(Cc3cc(C)c(C)cc3O)CC2)cc1 | 83.8% (active)
78 | CN=c1scc(-c2ccccc2)n1N=Cc1ccccc1Br | 6.14%

Row | SMILES | inhibition
79 | Cc1ccc(Sc2ccc(NC(=O)Cn3cnnn3)cc2)cc1C | 4.65%
80 | Cc1ccc(NS(=O)(=O)c2cccc(C(F)(F)F)c2)c([N+](=O)[O-])c1 | 77.1% (active)
81 | Cc1sc2ncnc(NC3CCCCC3C)c2c1C (centres undefined) | 84.5% (active)
82 | Cc1ccccc1OCC(=O)N1CCN(c2ncnc3c2nnn3-c2cccc(F)c2)CC1 | 67.9% (active)
83 | Cn1ccnc1Sc1nc(-c2ccccn2)nc2scc(-c3ccccc3)c12 | 77.2% (active)
84 | Nc1nc(-c2ccc(I)cc2)cs1 | inactive
85 | Cc1ccccc1CC1(CO)CCCN(C(=O)CCC(F)(F)F)C1 (centres undefined) | 29.1%
86 | Cc1ccccc1N1CCN(Cc2ccc(C#CCO)s2)C(C)C1 (centres undefined) | 76.9% (active)
87 | O=C(Nc1cnc(-c2ccccc2)nc1)C1CCCC1 | 48.4%
88 | COc1ccc(N=Cc2c(NCCO)nc3c(C)cccn3c2=O)cc1 | 75.7% (active)
89 | CC(C)(C)OC(=O)Nc1cc2ccccc2cc1C(=O)O | 79.6% (active)
90 | CN=c1scc(-c2ccc(OC)cc2)n1N=Cc1cc(Br)c(O)c(OC)c1 | 97.6% (active)
91 | CCc1ccc(NC(=O)c2ccc(CN3CCCC3=O)cc2)cc1 | 73.2% (active)
92 | Fc1ccc(-c2cnc(CSc3nnnn3C3CC3)o2)cc1 | 8.58%
93 | Cc1ccc(CSc2nc(=O)n3ccc(C)cc3n2)cc1 | 24.5%
94 | CC(C)(C)c1csc(NC(=O)c2ccc(Cl)s2)n1 | -24%
95 | Cc1ccccc1-c1nnc(CN2CCCC3CCCC32)o1 (centres undefined) | 59% (active)
96 | CN(CC(N)=O)S(=O)(=O)c1cc2cc(Cl)ccc2s1 | 90.5% (active)
97 | CNC(=O)c1cccc(N2CCC(c3ccccc3OC)C2)n1 (centres undefined) | 20.6%
98 | O=C(Cc1cc(-c2cc3ccccc3o2)on1)NCc1ccc(F)cc1 | 22.7%
99 | C=CCN(C)C(=O)c1coc(COc2ccc3ccc(OC)cc3c2)n1 | 65.1% (active)
100 | Cc1cc(C2=NNC(=NCC3CCCO3)SC2)c(C)n1Cc1cccs1 (centres undefined) | 23.6%
101 | Fc1ccccc1COc1ccccc1CNc1nn[nH]n1 | 57.1% (active)
102 | Brc1cc(CNC2C3CCCC2CN(C2CC2)C3)cs1 (centres undefined) | 23.7%
103 | CCCC1CCCC(=C\c2ccc(OC)cc2)/C1=N\OC(=O)NCC (centres undefined) | 57% (active)
104 | Fc1ccc(-c2nnn(Cc3ccccc3Br)n2)cc1 | -14%
